Inconclusive results are not listed. Activity calls are given as the source filed them. Unless noted, calls come from the whole dose curve; as a rule, active = well fitted curve in the direction sought with a large enough effect in the repeat runs; inconclusive = weak or mixed curves; inactive = no such curve, though single readings can be large; an effect the other way counts as inactive or inconclusive.
Tests used:
[1] = qHTS assay to identify aromatase inhibitors - cell viability counter screen (AID 743084);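 note: cells stimulated with testosterone during compound exposure; nearly all actives have a fitted effect of over 55% in size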; note: potency is the fitted concentration of half-maximal effect
[2] = target: Aryl hydrocarbon receptor (Homo sapiens) (UniProt P35869); assay: qHTS assay to identify small molecule that activate the aryl hydrocarbon receptor (AhR) signaling pathway (AID 743085); note: nearly all actives have a fitted effect of over 15% in size; note: potency is the fitted concentration of half-maximal effect;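 for activation: HG2L7.5c1 human HepG2 liver cells with stably integrated DRE-driven firefly reporter; series mostly up to about 70 µM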
Sequence of Aryl hydrocarbon receptor (Homo sapiens) (P35869 whole entry, looked up): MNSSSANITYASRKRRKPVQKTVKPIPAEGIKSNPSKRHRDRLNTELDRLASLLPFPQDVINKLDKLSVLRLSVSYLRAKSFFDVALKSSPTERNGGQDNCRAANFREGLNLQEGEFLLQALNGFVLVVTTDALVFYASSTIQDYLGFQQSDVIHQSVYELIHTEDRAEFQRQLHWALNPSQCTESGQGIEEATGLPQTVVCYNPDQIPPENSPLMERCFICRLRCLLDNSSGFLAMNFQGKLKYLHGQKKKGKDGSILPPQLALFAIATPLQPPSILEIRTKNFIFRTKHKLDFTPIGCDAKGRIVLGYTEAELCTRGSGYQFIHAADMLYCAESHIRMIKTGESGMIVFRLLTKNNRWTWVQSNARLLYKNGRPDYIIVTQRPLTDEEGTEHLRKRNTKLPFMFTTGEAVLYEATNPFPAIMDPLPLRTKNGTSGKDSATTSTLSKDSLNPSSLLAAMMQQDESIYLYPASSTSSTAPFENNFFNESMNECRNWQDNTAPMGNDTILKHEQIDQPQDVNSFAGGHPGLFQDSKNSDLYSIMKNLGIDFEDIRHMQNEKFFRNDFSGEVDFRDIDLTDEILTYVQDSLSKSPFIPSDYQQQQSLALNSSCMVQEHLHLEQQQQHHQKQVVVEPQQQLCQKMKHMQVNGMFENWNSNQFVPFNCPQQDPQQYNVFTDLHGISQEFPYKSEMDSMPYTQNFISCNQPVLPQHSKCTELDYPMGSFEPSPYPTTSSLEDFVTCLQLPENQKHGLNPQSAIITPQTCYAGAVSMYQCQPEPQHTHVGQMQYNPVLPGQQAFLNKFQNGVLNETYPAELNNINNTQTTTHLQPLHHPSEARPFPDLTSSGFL
Method in brief: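 A multiplexed format paired cell viability (CellTiter-Fluor fluorescence) with AhR-dependent luciferase output (ONE-Glo luminescence) in the same wells of HepG2 DRE-luc cells after 24 h compound exposure at 37C.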

[3] = qHTS assay to identify small molecule that activate the aryl hydrocarbon receptor (AhR) signaling pathway - cell viability counter screen (AID 743086);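 note: HepG2 liver cells carrying the AhR DRE luciferase reporter; series mostly up to about 70 µM; nearly all actives have a fitted effect of over 45% in size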
Method in brief: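 HepG2-AhR-luc (HG2L7.5c1) cells, 4000/well, treated 24 h at 37 C with compound; viability measured as CellTiter-Fluor fluorescence after 30 min in the same wells as the luciferase read.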

[4] = qHTS assay for small molecule agonists of the antioxidant response element (ARE) signaling pathway - cell viability counter screen (AID 743203; calls by dose curve; note: nearly all actives have a fitted effect of over 55% in size; note: potency is the fitted concentration of half-maximal effect)
Method in brief: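 ATP content via CellTiter-Glo luminescence served as the viability measure. Cells: ARE-bla HepG2, 2,000 per well. Exposure: 16 hrs, 37C/5% CO2.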

[5] = qHTS assay for small molecule activators of the heat shock response signaling pathway - cell viability counter screen (AID 743209); note: nearly all actives have a fitted effect of over 50% in size
Method in brief: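 Compounds dissolved in DMSO were added to overnight-plated HSE-bla HeLa cells and left 5 h at 37 C. Cell viability was quantified by luminescence using CellTiter-Glo.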

[6] = qHTS assay for small molecule activators of the heat shock response signaling pathway (AID 743210; active = well fitted activation curve with a large enough effect in the signal ratio in the repeat runs, with a control signal flat, not every such curve was filed as active; the % refers to the signal ratio;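 note: HeLa cells with beta-lactamase reporter driven by heat shock elements; series mostly up to about 63 µM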)
Method in brief: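 Beta-lactamase reporter read-out: FRET substrate fluorescence after 2.5 h at RT, following 5 h compound treatment at 37 C of HeLa cells carrying HSE-driven bla reporter; quantitative HTS format.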

[7] = qHTS assay to identify small molecule agonists of the peroxisome proliferator-activated receptor delta (PPARd) signaling pathway - cell viability counter screen (AID 743211); note: nearly all actives have a fitted effect of over 55% in size; note: potency is the fitted concentration of half-maximal effect
Method in brief: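 Tox21 library compounds, delivered in DMSO, were incubated 17 h with PPARd-bla HEK293H cells; cytotoxicity was taken from CellTiter-Glo luminescence read 30 min after reagent addition.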

[8] = target: Peroxisome proliferator-activated receptor delta (Homo sapiens) (UniProt Q03181); assay: qHTS assay to identify small molecule agonists of the peroxisome proliferator-activated receptor delta (PPARd) signaling pathway (AID 743212; calls by dose curve)
Sequence of Peroxisome proliferator-activated receptor delta (Homo sapiens) (Q03181 whole entry, looked up): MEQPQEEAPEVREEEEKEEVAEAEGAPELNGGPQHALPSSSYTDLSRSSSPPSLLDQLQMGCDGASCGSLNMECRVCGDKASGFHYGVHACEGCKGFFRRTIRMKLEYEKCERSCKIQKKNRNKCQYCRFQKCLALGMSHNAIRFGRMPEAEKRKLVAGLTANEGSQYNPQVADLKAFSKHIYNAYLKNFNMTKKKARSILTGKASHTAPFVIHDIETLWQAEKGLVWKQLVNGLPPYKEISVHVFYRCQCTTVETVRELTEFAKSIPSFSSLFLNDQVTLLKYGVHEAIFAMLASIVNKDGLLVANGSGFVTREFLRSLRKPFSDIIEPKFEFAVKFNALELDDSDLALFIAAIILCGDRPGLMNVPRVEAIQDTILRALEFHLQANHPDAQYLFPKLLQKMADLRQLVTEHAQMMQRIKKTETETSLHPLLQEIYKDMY
Method in brief: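 Read-out: beta-lactamase FRET fluorescence after 2 h room-temperature incubation with LiveBLAzer B/G substrate. Cells were HEK293H carrying a UAS-bla reporter for PPARd, treated at 37 C with DMSO-dissolved compounds.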

[9] = qHTS assay to identify small molecule antagonists of the peroxisome proliferator-activated receptor delta (PPARd) signaling pathway - cell viability counter screen (AID 743213); note: nearly all actives have a fitted effect of over 50% in size
Method in brief: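 HEK293H cells with the PPARd UAS-bla reporter, co-treated 17 h at 37 C with compounds and L165041 (300 nM final), were lysed with CellTiter-Glo. Luminescence indicated viable cell content.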

[10] = target: Peroxisome proliferator-activated receptor delta (Homo sapiens) (UniProt Q03181); assay: qHTS assay to identify small molecule antagonists of the peroxisome proliferator-activated receptor delta (PPARd) signaling pathway (AID 743215; active = well fitted inhibition curve with a large enough effect in the signal ratio in the repeat runs, not every such curve was filed as active; the % refers to the signal ratio;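 note: cells stimulated with agonist L165041 at 300 nM final during compound exposure; series mostly up to about 62 µM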)
Method in brief: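 Here, a reporter line (HEK293H, beta-lactamase under a UAS) measures PPARd signaling. Compounds are tested against agonist L165041 at 300 nM final concentration over 17 h at 37 C, with fluorescence read after substrate.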

[11] = qHTS assay to identify small molecule agonists of the farnesoid-X-receptor (FXR) signaling pathway - cell viability counter screen (AID 743218); note: nearly all actives have a fitted effect of over 45% in size
Method in brief: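 Quantitative HTS counter screen measuring ATP-based viability via CellTiter-Glo luminescence in HEK 293T cells carrying a UAS-driven beta-lactamase reporter, after 16 h compound exposure at 37 C.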

[12] = qHTS assay to identify small molecule antagonists of the farnesoid-X-receptor (FXR) signaling pathway - cell viability counter screen (AID 743221; active = well fitted cell-killing curve with a large enough effect in the repeat runs, not every such curve was filed as active; note: nearly all actives have a fitted effect of over 50% in size)
Method in brief: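 Cytotoxicity is taken from ATP luminescence (CellTiter-Glo, 30 min, room temperature) in FXR-bla HEK 293T cells previously incubated 16 h at 37 C with compound and chenodeoxycholic acid at 50 uM final.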

[13] = target: Vitamin D3 receptor (Homo sapiens) (UniProt P11473); assay: qHTS assay to identify small molecule agonists of the vitamin D receptor (VDR) signaling pathway (AID 743222; calls by dose curve)
Sequence of Vitamin D3 receptor (Homo sapiens) (P11473 whole entry, looked up): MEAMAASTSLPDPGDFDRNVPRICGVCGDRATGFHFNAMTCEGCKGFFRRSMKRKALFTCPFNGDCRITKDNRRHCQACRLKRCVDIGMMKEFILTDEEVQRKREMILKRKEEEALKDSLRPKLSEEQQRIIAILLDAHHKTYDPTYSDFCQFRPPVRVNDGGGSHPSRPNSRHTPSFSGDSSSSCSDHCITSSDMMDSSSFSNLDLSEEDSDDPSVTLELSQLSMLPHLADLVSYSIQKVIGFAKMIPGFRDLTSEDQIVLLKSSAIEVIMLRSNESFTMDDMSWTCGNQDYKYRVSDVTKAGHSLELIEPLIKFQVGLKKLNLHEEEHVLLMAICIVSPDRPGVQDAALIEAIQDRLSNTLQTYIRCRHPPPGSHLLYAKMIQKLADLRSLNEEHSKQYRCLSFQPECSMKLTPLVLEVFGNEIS
Method in brief: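 Tox21 cell reporter format: VDR-bla line, 16 h compound exposure in 5% CO2 at 37C, then fluorescence intensity after 2 h with LiveBLAzer B/G FRET substrate.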

[14] = target: Vitamin D3 receptor (Homo sapiens) (UniProt P11473); assay: qHTS assay to identify small molecule antagonists of the vitamin D receptor (VDR) signaling pathway (AID 743223; active = well fitted inhibition curve with a large enough effect in the signal ratio in the repeat runs, not every such curve was filed as active; the % refers to the signal ratio)
Method in brief: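 Quantitative HTS in VDR-bla reporter cells stimulated with 1alpha,25-dihydroxyvitamin D3, 3 nM final. Compound exposure 16 h, 37C, 5% CO2. Read-out: beta-lactamase FRET substrate fluorescence, 2 h RT.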

[15] = target: Peroxisome proliferator-activated receptor gamma (Homo sapiens) (UniProt P37231); assay: qHTS assay to identify small molecule agonists of the peroxisome proliferator-activated receptor gamma (PPARg) signaling pathway (AID 743094; active = well fitted activation curve with a large enough effect in the signal ratio in the repeat runs, not every such curve was filed as active; the % refers to the signal ratio)
Sequence of Peroxisome proliferator-activated receptor gamma (Homo sapiens) (P37231 whole entry, looked up): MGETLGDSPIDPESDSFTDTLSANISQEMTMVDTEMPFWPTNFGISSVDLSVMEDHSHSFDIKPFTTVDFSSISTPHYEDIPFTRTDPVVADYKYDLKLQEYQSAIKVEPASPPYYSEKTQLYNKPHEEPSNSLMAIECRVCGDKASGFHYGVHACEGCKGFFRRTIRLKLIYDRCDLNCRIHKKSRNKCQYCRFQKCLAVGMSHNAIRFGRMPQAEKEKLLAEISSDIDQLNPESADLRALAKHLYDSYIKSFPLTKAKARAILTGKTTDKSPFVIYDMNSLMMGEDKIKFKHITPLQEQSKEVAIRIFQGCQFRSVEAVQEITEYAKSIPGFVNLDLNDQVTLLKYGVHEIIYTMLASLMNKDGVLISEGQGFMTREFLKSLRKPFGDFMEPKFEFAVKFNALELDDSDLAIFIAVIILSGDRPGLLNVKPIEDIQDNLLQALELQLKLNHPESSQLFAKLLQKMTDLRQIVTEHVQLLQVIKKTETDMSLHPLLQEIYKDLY
Method in brief: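 Agonism was assessed in a beta-lactamase reporter system, HEK293H cells with a stably integrated UAS-bla construct under PPARg control; the 17 h treatment at 37C preceded a 1 h room-temperature FRET substrate read.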

[16] = qHTS assay to identify small molecule antagonists of the peroxisome proliferator-activated receptor gamma (PPARg) signaling pathway - cell viability counter screen (AID 743194); conditions: Potency: co-treated with 50 nM rosiglitazone; note: nearly all actives have a fitted effect of over 55% in size
Method in brief: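 Cytotoxicity counter screen in PPARg-bla HEK293H cells, same wells as reporter assay. Compounds plus 50 nM rosiglitazone (final) for 17 h at 37 C, then viability read by CellTiter-Glo luminescence.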

[17] = target: Bile acid receptor (Homo sapiens) (UniProt Q96RI1); assay: qHTS assay to identify small molecule antagonists of the farnesoid-X-receptor (FXR) signaling pathway (AID 743217; active = well fitted inhibition curve with a large enough effect in the signal ratio in the repeat runs, not every such curve was filed as active; the % refers to the signal ratio; note: potency is the fitted concentration of half-maximal effect)
Sequence of Bile acid receptor (Homo sapiens) (Q96RI1 whole entry, looked up): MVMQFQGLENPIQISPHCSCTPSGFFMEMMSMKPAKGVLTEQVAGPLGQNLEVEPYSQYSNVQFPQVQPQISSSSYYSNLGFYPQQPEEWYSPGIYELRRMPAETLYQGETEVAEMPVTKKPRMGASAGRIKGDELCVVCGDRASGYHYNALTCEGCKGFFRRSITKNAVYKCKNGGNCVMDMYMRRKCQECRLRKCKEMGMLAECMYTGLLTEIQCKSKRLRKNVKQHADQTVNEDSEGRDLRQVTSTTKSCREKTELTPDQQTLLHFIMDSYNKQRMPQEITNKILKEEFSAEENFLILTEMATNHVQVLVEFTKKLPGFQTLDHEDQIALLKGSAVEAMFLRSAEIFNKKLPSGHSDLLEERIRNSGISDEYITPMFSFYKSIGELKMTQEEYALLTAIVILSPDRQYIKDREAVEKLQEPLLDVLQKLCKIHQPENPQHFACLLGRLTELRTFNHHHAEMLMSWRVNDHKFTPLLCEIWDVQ
Method in brief: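 Test compounds are pin-transferred onto FXR-bla HEK 293T cells, then chenodeoxycholic acid is added at 50 uM final. After 16 h at 37 °C, LiveBLAzer B/G substrate is applied for 2 h at room temperature and fluorescence read.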

[18] = target: Peroxisome proliferator-activated receptor gamma (Homo sapiens) (UniProt P37231); assay: qHTS assay to identify small molecule antagonists of the peroxisome proliferator-activated receptor gamma (PPARg) signaling pathway (AID 743191; calls by dose curve; note: nearly all actives have a fitted effect of over 30% in size; note: potency is the fitted concentration of half-maximal effect)
Method in brief: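 GeneBLAzer PPARg UAS-bla HEK293H cells, 5 h post-plating, exposed to compounds 17 h at 37C. LiveBLAzer B/G FRET substrate added for 1 h at room temperature; beta-lactamase reporter read by fluorescence intensity.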

[19] = qHTS assay for small molecule agonists of the antioxidant response element (ARE) signaling pathway (AID 743202; active = well fitted activation curve with a large enough effect in the signal ratio in the repeat runs, not every such curve was filed as active; the % refers to the signal ratio; note: potency is the fitted concentration of half-maximal effect)
Method in brief: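 HepG2 ARE-bla reporter line, 2,000 cells/well; 5 h preincubation 37 C/5% CO2; compound (DMSO) 16 h 37 C; B/G FRET substrate 2 h RT; fluorescence intensity.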

[20] = target: Bile acid receptor (Homo sapiens) (UniProt Q96RI1); assay: qHTS assay to identify small molecule agonists of the farnesoid-X-receptor (FXR) signaling pathway (AID 743220; active = well fitted activation curve with a large enough effect in the signal ratio in the repeat runs, not every such curve was filed as active; the % refers to the signal ratio)
Method in brief: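 FXR-UAS-bla HEK 293T cells carrying a UAS-driven beta-lactamase reporter were plated for 5 h at 37C/5% CO2, then exposed to DMSO-dissolved Tox21 10K compounds for 16 h at 37C. A LiveBLAzer B/G FRET substrate was loaded for 2 h at room temperature before fluorescence reading.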

Measured: Potency

COC(=O)C(Br)CBr (stereo not given)
inactive: [1] | [2] | [3] | [4] | [5] | [6] | [7] | [8] | [9] | [10] | [11] | [12] | [13] | [14]

CCOP(=S)(OCC)Oc1nc(Cl)c(Cl)cc1Cl
inactive: [1] | [3] | [15] | [16] | [4] | [5] | [6] | [7] | [8] | [9] | [10] | [17] | [11] | [12] | [13] | [14]

COP(=S)(Oc1cc(Cl)c(Br)cc1Cl)c1ccccc1 (stereo not given)
active: [2] 27.3 µM | [4] 48.6 µM
inactive: [1] | [3] | [5] | [6] | [8] | [9] | [12] | [13] | [14]

CCc1ccc(C(=O)NN(C(=O)c2cc(C)cc(C)c2)C(C)(C)C)cc1
active: [1] 6.86 µM | [19] 61.1 µM | [17] 54.9 µM
inactive: [2] | [18] | [16] | [4] | [5] | [6] | [7] | [8] | [9] | [10] | [12] | [13] | [14]

CCOP(=O)(OCC)O/C(=C/Cl)c1ccc(Cl)cc1Cl
inactive: [1] | [3] | [15] | [16] | [4] | [5] | [6] | [7] | [8] | [9] | [10] | [11] | [12] | [13] | [14]

Cc1ccccc1C(=O)Nc1cccc(OC(C)C)c1
active: [18] 49 µM
inactive: [1] | [3] | [15] | [4] | [5] | [6] | [7] | [8] | [9] | [10]

ClC=C(Cl)Cl
inactive: [1] | [3] | [15] | [18] | [16] | [19] | [4] | [5] | [6] | [7] | [8] | [9] | [10] | [17] | [20] | [12]

CC(=O)C(C)(C)C
inactive: [1] | [3] | [15] | [18] | [16] | [19] | [4] | [6] | [7] | [9] | [11] | [12]

Cc1ccc(N)cc1C
inactive: [1] | [3] | [15] | [16] | [19] | [4] | [5] | [6] | [7] | [8] | [10] | [11] | [20] | [12] | [13] | [14]

CCOC(=O)CBr
inactive: [1] | [3] | [15] | [18] | [16] | [4] | [5] | [6] | [7] | [8] | [9] | [10] | [17] | [20] | [12] | [13] | [14]

NC(=O)C(Cl)(Cl)Cl
inactive: [1] | [3] | [15] | [18] | [16] | [4] | [5] | [6] | [7] | [8] | [10] | [17] | [11] | [20] | [12] | [13] | [14]

CCCCCC[N+](=O)[O-]
inactive: [1] | [2] | [3] | [4] | [5] | [6] | [7] | [9] | [17] | [11] | [20] | [12] | [13]

O=[N+]([O-])c1cc(C(F)(F)F)cc([N+](=O)[O-])c1Cl
inactive: [1] | [2] | [18] | [16] | [4] | [5] | [6] | [7] | [10] | [17] | [20] | [13]

C=CC[C@]1(O)CC[C@H]2[C@@H]3CCC4=CC(=O)CCC4=C3C=C[C@@]21C
inactive: [1] | [3] | [4] | [5] | [6] | [7] | [11] | [12]
active: [2] 5.96 µM

Oc1ccc(Cl)c(Cl)c1Cl
inactive: [1] | [3] | [15] | [16] | [4] | [5] | [6] | [7] | [8] | [9] | [10] | [11] | [20] | [12] | [13] | [14]

O=C(OC1CCCCC1)c1ccccc1C(=O)OC1CCCCC1
inactive: [1] | [2] | [3] | [4] | [5] | [6] | [11] | [12] | [14]
active: [7] 46 µM

N#Cc1cc(I)c(O)c(I)c1
inactive: [1] | [2] | [3] | [5] | [6] | [10] | [12] | [13]

CCCC(Cn1cncn1)c1ccc(Cl)cc1Cl (stereo not given)
inactive: [1] | [2] | [3] | [4] | [6] | [8] | [9] | [10] | [11] | [12] | [13]
